Here are results for 40 compounds from PubChem BioAssay (NCATS).

SMILES strings stand for the structures. Records with an inconclusive call do not appear. The source made the active and inactive calls. Calls come from the whole dose curve; as a rule, active = well fitted inhibition curve with a large enough effect; inconclusive = small, poorly fitted or top-dose-only effect; inactive = flat fitted curve, though single readings scatter.
% is set by controls: 0 for no effect and ±100 for the full control effect; potency is the fitted concentration of half-maximal effect.

The first experiment deals with HaCat. In words: Cytotoxic Profiling of Annotated Libraries Using Quantitative High-Throughput Screening (AID 1296008). Note: nearly all actives have a fitted effect of over 60% in size. The conditions noted are these: Five cell lines viability, CellTiter-Glo ATP luminescence, 48-72 h; max response: hits give low values. The procedure, abridged: (§1)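 Cells exposed to compounds for 48 or 72 hr at 37 degrees Celsius. Viability read as ATP-coupled luminescence with CellTiter-Glo after 10 min at room temperature.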
`O=C1Nc2ccccc2-c2nc3ccccc3c(=O)n2-c2c(O)cccc21`: the max response was -26.5% (inactive).

As to `COc1ccc(CN2CCN(CCCSc3cc(C(C)(C)C)c(O)c(C(C)(C)C)c3)CC2)c(OC)c1OC`, the max response was -2% (inactive).

Turning to `CN(C)c1ccnc2sc3c(=O)n(N4CCCCCC4)cnc3c12`, the max response was 1.16% (inactive).

As for `Cc1c(C(=O)NCc2cccnc2)nn(-c2ccc(Cl)cc2Cl)c1-c1ccc(Cl)cc1`, the max response was -13.1% (inactive).

Take `CC(C)=CCc1cc2c(cc1O)OC[C@H]1c3ccc(O)cc3O[C@@H]21`: the max response was -13.5% (inactive).

On to `Cn1cc(-c2ccc(F)c(C(F)(F)F)c2)nc1C1CCN(c2ncnc3[nH]ncc23)CC1`, for which the max response is -21.3% (inactive).

As for `O=C(O)CCc1nccc2c1[nH]c1ccccc12`, the max response was 3.67% (inactive).

As to `NS(=O)(=O)c1ccc(N2CCN(CC[C@@H]3OCCc4ccccc43)CC2)cc1`, the max response was -12.7% (inactive).

Turning to `CC1(C)CC[C@]23CO[C@@]4(CCC5[C@@]6(C)CC[C@H](O[C@@H]7OC[C@H](O[C@@H]8O[C@H](CO)[C@@H](O)[C@H](O)[C@H]8O[C@@H]8OC[C@@H](O)[C@H](O)[C@H]8O)[C@H](O)[C@H]7O)[C@@](C)(CO)C6CC[C@@]5(C)[C@]4(C)CC2=O)[C@@H]3C1` (some centres not stated), the max response is 2.87% (inactive).

Consider `Cc1ccc(CNc2ncnc3ccc(-c4ccc(CO)o4)cc23)o1`, for which the Potency is 16.4 µM (active).

As to `C/C(=C/CO)CCC1C(C)CCC2C(C)(C)CCCC12C` (configuration not stated), the max response is -18.8% (inactive).

`C[C@@H]1O[C@@H](O[C@H]2CC[C@@]3(C)C(CC[C@]4(C)C3CC=C3[C@@H]5CC(C)(C)CC[C@]5(C(=O)O[C@@H]5O[C@H](CO)[C@@H](O)[C@H](O)[C@H]5O)CC[C@]34C)[C@]2(C)CO)[C@H](O)[C@H](O[C@@H]2O[C@H](CO)[C@@H](O)[C@H](O)[C@H]2O)[C@H]1O` (some centres not stated): the max response is -8.27% (inactive).

Regarding `C[C@H](Nc1cc2c(-c3ccc4c(c3)OCO4)noc2cn1)c1ccccc1`, the max response was -9.56% (inactive).

For the compound `O=C(N[C@H](Cc1cscn1)C(=O)N[C@@H](CC1CCCCC1)[C@@H](O)[C@@H](O)C1CC1)c1nc2ccccc2[nH]1`, the max response was -14.3% (inactive).

For the compound `O=C(NCCCc1ccccc1)C1CCC(CNS(=O)(=O)c2cccc3nsnc23)CC1` (configuration not stated), the max response was -4.58% (inactive).

Turning to `CC(C)c1ccc(NC(=O)Cn2cnc3c2c(=O)n(C)c(=O)n3C)cc1`, the max response was -14.6% (inactive).

On to `C=C1C(=O)OC[C@@H]1C/C=C(\C)CC1CC(C)C(=O)O1` (some centres not stated), for which the max response was 2.44% (inactive).

In the next experiment the test system is KB-3-1. The description is as above. The conditions noted are these: Five cell lines viability, CellTiter-Glo ATP luminescence, 48-72 h; max response: hits give low values. The procedure, abridged:
as §1
Background: ATP-based viability assays read luminescence as a measure of living cells.
Regarding `C[C@@H]1C[C@H](C)CN(CCC(=O)Nc2ccc(Br)cc2)C1`, the max response was -13.7% (inactive).

In the case of `O=[N+]([O-])c1cn2c(n1)OC[C@@H](OCc1ccc(-c3ccc(OC(F)(F)F)cc3)nc1)C2`, the max response was -0.53% (inactive).

As for `C=C1CCC2[C@](C)(CCC[C@@]2(C)C=O)[C@H]1CC/C(C)=C/CO` (some centres not stated), the compound was classed as inactive.

Consider `COc1ccc(CCc2nc3cc(-c4c(C)noc4C)ccc3n2CC(C)N2CCOCC2)cc1Cl` (configuration not stated), for which the max response was 0.0649% (inactive).

In the case of `O=C(NCC(=O)N1CCCC1)Nc1ccc2cnccc2c1`, the max response was -4.72% (inactive).

Take `C=C(C)C(=O)O[C@H]1[C@H]2C(=C)C(=O)O[C@@H]2/C=C(\CO)CC/C=C(/C=O)[C@@H]1O`: the call was inactive.

As to `COc1c(C)cc(NC(=O)c2nn(Cc3ccc(F)cc3)c3c2CN(C(=O)c2ccc[nH]2)C[C@]3(C)C(N)=O)cc1C`, the result was inactive.

Consider `Cc1[nH]c2ccccc2c1CCNCc1ccc(/C=C/C(=O)NO)cc1`, for which the Potency was 0.082 µM (active).

Turning to `O=C(NC1CCC1)c1ccc(C#Cc2cccc(F)c2)nc1`, the max response is 8.07% (inactive).

With `COc1ccc(NC(=O)C2C[C@H](C)CC[C@H]2C(C)C)cc1` (some centres not stated), the result was inactive.

Turning to `COc1cc(OC)c2c(=O)[nH]c(-c3cc(C)c(OCCO)c(C)c3)nc2c1`, the compound was called inactive.

For `CC1(C=O)CCCC2(C)C1CCC13CC(CO)C(CCC12)C3` (configuration not stated), the max response was 7.38% (inactive).

For the compound `COc1c2c(nc3occc13)C(CC=C(C)C)(OC)C(O)CC2` (configuration not stated), the max response was -4.13% (inactive).

`Cn1ncnc1[C@@H]1c2n[nH]c(=O)c3cc(F)cc(c23)N[C@H]1c1ccc(F)cc1`: the compound was classed as inactive.

For the compound `O=C(O)c1cccc(-c2ccc(-c3cn(C(=O)N4CCCCC4Cc4ccccc4)nn3)cc2)c1` (configuration not stated), the max response is 9.26% (inactive).

In the case of `Cc1cccc(-c2[nH]ncc2-c2ccc(F)c(-c3cnn(CCO)c3)c2)n1`, the max response was -8.92% (inactive).

On to `CC1(C)CCC2(C(=O)OC3OC(COC4OC(CO)C(O)C(O)C4O)C(O)C(O)C3O)CCC3(C)C(=CCC4C5(C)CCC(OC6OCC(O)C(O)C6O)C(C)(C)C5CCC43C)C2C1O` (configuration not stated), for which the compound was classed as inactive.

As to `CC(=O)O[C@@H]1[C@@H](O)[C@H](O[C@@H]2[C@@H](O)[C@@H](O)[C@H](O[C@H]3[C@H](O[C@H]4[C@H](O[C@H]5CC[C@@]6(C)C(CC[C@]7(C)C6CC=C6[C@@H]8CC(C)(C)CC[C@]8(C(=O)O)CC[C@]67C)[C@]5(C)CO)O[C@H](CO)[C@@H](O)[C@@H]4O)OC[C@@H](O)[C@@H]3O)O[C@H]2C)OC[C@H]1O` (some centres not stated), the max response was 9.51% (inactive).

Take `CN(C)CC#CCCC(=O)C(O)(c1ccccc1)C1CCC1` (configuration not stated): the max response was 7.92% (inactive).

Take `Cc1cn2c(n1)Cc1ccc(Cl)cc1C(c1ccc(N)cc1)=N2`: the max response is 1.16% (inactive).

In the case of `CC1(CO)CC(O)[C@]2(C(=O)O)CCC34CC3(C=CC3[C@]5(C)C(CC[C@]34C)C(C)(CO)[C@@H](O)[C@H](O)[C@@H]5O)C2C1` (some centres not stated), the call was inactive.

On to `CC(=O)O[C@H]1C[C@@](O)(C(C)C)[C@@H]2[C@@H](OC(=O)c3ccc(O)cc3)CC(C)=CC[C@@]12C`, for which the max response is 6.43% (inactive).

For the compound `Cc1ccc(C(C)C)c(O[C@@H]2O[C@H](CO)[C@@H](O)[C@H](O)[C@H]2O)c1`, the max response is -7.27% (inactive).

With `O=C1Nc2ccccc2-c2nc3ccccc3c(=O)n2-c2c(O)cccc21`, the max response is 0.451% (inactive).

On to `COc1ccc(CN2CCN(CCCSc3cc(C(C)(C)C)c(O)c(C(C)(C)C)c3)CC2)c(OC)c1OC`, for which the outcome was inactive.

With `CN(C)c1ccnc2sc3c(=O)n(N4CCCCCC4)cnc3c12`, the max response was 7% (inactive).

Turning to `Cc1c(C(=O)NCc2cccnc2)nn(-c2ccc(Cl)cc2Cl)c1-c1ccc(Cl)cc1`, the max response was -24% (inactive).

For `CC(C)=CCc1cc2c(cc1O)OC[C@H]1c3ccc(O)cc3O[C@@H]21`, the max response was -5.17% (inactive).

As for `Cn1cc(-c2ccc(F)c(C(F)(F)F)c2)nc1C1CCN(c2ncnc3[nH]ncc23)CC1`, the max response was 0.816% (inactive).

Regarding `O=C(O)CCc1nccc2c1[nH]c1ccccc12`, the call was inactive.

Take `NS(=O)(=O)c1ccc(N2CCN(CC[C@@H]3OCCc4ccccc43)CC2)cc1`: the max response was -10.3% (inactive).

As for `CC1(C)CC[C@]23CO[C@@]4(CCC5[C@@]6(C)CC[C@H](O[C@@H]7OC[C@H](O[C@@H]8O[C@H](CO)[C@@H](O)[C@H](O)[C@H]8O[C@@H]8OC[C@@H](O)[C@H](O)[C@H]8O)[C@H](O)[C@H]7O)[C@@](C)(CO)C6CC[C@@]5(C)[C@]4(C)CC2=O)[C@@H]3C1` (some centres not stated), the compound was classed as inactive.

On to `Cc1ccc(CNc2ncnc3ccc(-c4ccc(CO)o4)cc23)o1`, for which the max response was 8.1% (inactive).

In the case of `C/C(=C/CO)CCC1C(C)CCC2C(C)(C)CCCC12C` (configuration not stated), the max response was 6.99% (inactive).

In the case of `C[C@@H]1O[C@@H](O[C@H]2CC[C@@]3(C)C(CC[C@]4(C)C3CC=C3[C@@H]5CC(C)(C)CC[C@]5(C(=O)O[C@@H]5O[C@H](CO)[C@@H](O)[C@H](O)[C@H]5O)CC[C@]34C)[C@]2(C)CO)[C@H](O)[C@H](O[C@@H]2O[C@H](CO)[C@@H](O)[C@H](O)[C@H]2O)[C@H]1O` (some centres not stated), the result was inactive.

`C[C@H](Nc1cc2c(-c3ccc4c(c3)OCO4)noc2cn1)c1ccccc1`: the outcome was inactive.

Regarding `O=C(N[C@H](Cc1cscn1)C(=O)N[C@@H](CC1CCCCC1)[C@@H](O)[C@@H](O)C1CC1)c1nc2ccccc2[nH]1`, the max response was -12.2% (inactive).

`O=C(NCCCc1ccccc1)C1CCC(CNS(=O)(=O)c2cccc3nsnc23)CC1` (configuration not stated): the max response was -11.8% (inactive).

For `CC(C)c1ccc(NC(=O)Cn2cnc3c2c(=O)n(C)c(=O)n3C)cc1`, the max response was 2.05% (inactive).

Regarding `C=C1C(=O)OC[C@@H]1C/C=C(\C)CC1CC(C)C(=O)O1` (some centres not stated), the compound was called inactive.
